Experimental data published in PubChem BioAssay (EPA / NIEHS).
Results filed as inconclusive are left out. The source made the active and inactive calls. How the source made its calls, unless noted: active means hit-call score of the fitted dose curve at least 0.9, where 1 is the maximum; inactive means score below 0.9.

Legend:
[1] = target: human CYP19A1, CYP19A1 (gene 1588) (UniProt P11511); experiment: NVS_ADME_hCYP19A1: NovaScreen (NVS) CYP450-related Enzyme Activity (ADME) Assay for human CYP19A1 (AID 2283098; active means hit-call score of the fitted dose curve at least 0.9, where 1 is the maximum)
Sequence of human CYP19A1, CYP19A1 (gene 1588) (P11511 whole entry, looked up): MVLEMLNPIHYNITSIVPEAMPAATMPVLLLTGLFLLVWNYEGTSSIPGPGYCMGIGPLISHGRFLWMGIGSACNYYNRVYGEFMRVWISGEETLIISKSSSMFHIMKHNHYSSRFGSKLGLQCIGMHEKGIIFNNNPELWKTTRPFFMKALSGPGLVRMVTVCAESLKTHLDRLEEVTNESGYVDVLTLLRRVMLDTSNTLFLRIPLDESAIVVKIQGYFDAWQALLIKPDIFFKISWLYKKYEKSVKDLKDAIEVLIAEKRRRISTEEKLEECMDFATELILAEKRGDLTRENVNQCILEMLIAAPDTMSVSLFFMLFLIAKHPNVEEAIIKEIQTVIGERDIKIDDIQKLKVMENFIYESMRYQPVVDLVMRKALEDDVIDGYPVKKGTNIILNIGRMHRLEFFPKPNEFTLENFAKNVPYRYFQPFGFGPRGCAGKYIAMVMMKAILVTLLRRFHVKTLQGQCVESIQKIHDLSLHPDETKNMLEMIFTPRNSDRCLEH
Method in brief: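 Fluorescence intensity read-out; activity taken as signal loss relative to acetonitrile vehicle. Extracted enzyme, specific substrate, no cells, 0.5 h exposure. Duplicate single-point screen at 10 uM, then concentration–response follow-up for actives.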

[2] = target: human CYP2B6, CYP2B6 (gene 1555) (UniProt P20813); experiment: NVS_ADME_hCYP2B6: NovaScreen (NVS) CYP450-related Enzyme Activity (ADME) Assay for human CYP2B6 (AID 2283101; active means hit-call score of the fitted dose curve at least 0.9, where 1 is the maximum)
Sequence of human CYP2B6, CYP2B6 (gene 1555) (P20813 whole entry, looked up): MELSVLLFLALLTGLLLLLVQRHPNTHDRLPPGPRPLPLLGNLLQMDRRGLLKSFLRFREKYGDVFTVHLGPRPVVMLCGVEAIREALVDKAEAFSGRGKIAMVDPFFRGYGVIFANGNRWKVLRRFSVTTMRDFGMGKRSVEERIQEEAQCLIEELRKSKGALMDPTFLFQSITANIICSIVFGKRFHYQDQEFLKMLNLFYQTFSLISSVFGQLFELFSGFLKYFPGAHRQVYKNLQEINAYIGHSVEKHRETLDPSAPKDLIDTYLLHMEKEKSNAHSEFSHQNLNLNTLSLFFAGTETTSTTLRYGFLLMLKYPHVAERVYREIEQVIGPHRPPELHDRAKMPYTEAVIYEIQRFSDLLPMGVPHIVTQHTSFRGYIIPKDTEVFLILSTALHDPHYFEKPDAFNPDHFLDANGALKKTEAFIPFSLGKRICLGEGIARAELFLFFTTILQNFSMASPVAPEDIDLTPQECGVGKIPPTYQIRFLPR
Method in brief: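 Compounds were first screened in duplicate at 10 uM against recombinant enzyme, with the fluorescent product measured after 1 hour. Active compounds were retested over a concentration series. Loss of fluorescence versus acetonitrile control was scored as reduced enzyme activity.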

[3] = target: human CYP1A1, CYP1A1 (gene 1543) (UniProt P04798); experiment: NVS_ADME_hCYP1A1: NovaScreen (NVS) CYP450-related Enzyme Activity (ADME) Assay for human CYP1A1 (AID 2283100; active means hit-call score of the fitted dose curve at least 0.9, where 1 is the maximum)
Sequence of human CYP1A1, CYP1A1 (gene 1543) (P04798 whole entry, looked up): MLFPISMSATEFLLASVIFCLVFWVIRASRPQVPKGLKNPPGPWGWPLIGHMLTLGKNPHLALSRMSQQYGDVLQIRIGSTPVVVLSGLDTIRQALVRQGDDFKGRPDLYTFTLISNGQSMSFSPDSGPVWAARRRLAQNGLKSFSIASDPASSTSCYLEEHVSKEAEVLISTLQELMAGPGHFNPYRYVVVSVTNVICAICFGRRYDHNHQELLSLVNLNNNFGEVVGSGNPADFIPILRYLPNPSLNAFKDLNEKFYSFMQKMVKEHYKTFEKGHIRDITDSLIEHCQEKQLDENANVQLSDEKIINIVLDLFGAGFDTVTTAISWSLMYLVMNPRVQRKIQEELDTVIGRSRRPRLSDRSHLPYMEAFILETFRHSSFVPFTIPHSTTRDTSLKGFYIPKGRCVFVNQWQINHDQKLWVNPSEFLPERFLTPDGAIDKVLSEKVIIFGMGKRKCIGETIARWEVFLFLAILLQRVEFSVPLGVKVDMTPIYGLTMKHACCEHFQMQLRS
Method in brief: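 Recombinant CYP1A1 with a fluorogenic substrate, cell-free, read 1 h after dosing; acetonitrile as negative control. Single-concentration screen at 10 uM in duplicate, then concentration-response up to 20 uM for chemicals meeting ~30% inhibition threshold.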

[4] = read-out: Monocyte Chemoattractant Protein-1 (MCP1), CCL2 (gene 6347); experiment: BSK_LPS_MCP1: BioMAP Diversity Plus: LPS Assay for Monocyte Chemoattractant Protein-1 (MCP1) Biomarker Activity (AID 2283081); details: primary human HUVEC with PBMC; actives raise or lower the signal;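 on AC50: secreted MCP-1 protein quantified by ELISA in culture supernatant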
Method in brief: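 Human umbilical vein endothelial cells co-cultured with PBMC, LPS-stimulated; secreted MCP-1 measured by ELISA 24 h after compound addition. Bidirectional curve fitting against DMSO baseline; SRB total-protein staining in parallel cultures for cytotoxicity.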

[5] = BSK_LPS_PGE2: BioMAP Diversity Plus: LPS Assay for Prostaglandin E2 (PGE2) Biomarker Activity (AID 2283082); details: primary human HUVEC with PBMC; actives raise or lower the signal
Method in brief: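 Primary human endothelial cells and blood mononuclear cells, co-cultured with LPS, receive test chemical; PGE2 ELISA follows at 24 h, with SRB-stained parallel cultures flagging cytotoxicity.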

[6] = read-out: Tissue Factor, F3 (gene 2152); experiment: BSK_LPS_TissueFactor: BioMAP Diversity Plus: LPS Assay for Tissue Factor Biomarker Activity (AID 2283084); details: primary human HUVEC with PBMC; actives raise or lower the signal
Method in brief: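 Human umbilical vein endothelial cells co-cultured with PBMC were dosed with compound. Cell-surface CD142 was measured by ELISA 24 h later. Activity was fitted bidirectionally against DMSO, with SRB total-protein staining in parallel cultures for cytotoxicity.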

[7] = read-out: Vascular cell adhesion molecule 1 (VCAM1), VCAM1 (gene 7412); experiment: BSK_LPS_VCAM1: BioMAP Diversity Plus: LPS Assay for Vascular cell adhesion molecule 1 (VCAM1) Biomarker Activity (AID 2283086); details: primary human HUVEC with PBMC; actives raise or lower the signal
Method in brief: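 Measured by ELISA: VCAM-1 in LPS-activated HUVEC/PBMC co-cultures 24 h after treatment. Values reflect bidirectional fitting with DMSO as baseline.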

CD38, CD38 (gene 952) = experiment: BSK_SAg_CD38: BioMAP Diversity Plus: SAg Assay for CD38 Biomarker Activity (AID 2283087); details: primary human HUVEC with PBMC; actives raise or lower the signal
Method in brief: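 Measures CD38 on a human endothelial/PBMC co-culture driven by SEB and TSST-1, 24 h after compound exposure, using ELISA with fluorescence detection; DMSO defines baseline for bidirectional curve fitting.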

CD40, CD40 (gene 958) = experiment: BSK_SAg_CD40: BioMAP Diversity Plus: SAg Assay for CD40 Biomarker Activity (AID 2283088); details: primary human HUVEC with PBMC; actives raise or lower the signal
Method in brief: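 HUVEC plus PBMC co-culture, superantigen-activated, with CD40 read by ELISA 24 h after dosing. Curves fitted in both directions against DMSO. Overt cytotoxicity checked by parallel SRB total-protein staining.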

CD69, CD69 (gene 969) = experiment: BSK_SAg_CD69: BioMAP Diversity Plus: SAg Assay for CD69 Biomarker Activity (AID 2283089); details: primary human HUVEC with PBMC; actives raise or lower the signal;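 on AC50: cell surface CD69 protein quantified by ELISA with fluorescence detection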
Method in brief: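 Values derive from bidirectional fitting relative to DMSO vehicle. Cells: umbilical vein endothelium plus peripheral blood mononuclear cells, treated 24 h before fluorescent ELISA for CD69.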

[8] = read-out: Monocyte Chemoattractant Protein-1 (MCP1), CCL2 (gene 6347); experiment: BSK_SAg_MCP1: BioMAP Diversity Plus: SAg Assay for Monocyte Chemoattractant Protein-1 (MCP1) Biomarker Activity (AID 2283090); details: primary human HUVEC with PBMC; actives raise or lower the signal
Method in brief: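 Values derive from bidirectional fitting of ELISA-measured MCP1 against DMSO controls. Readings were taken 24 h after dosing human vascular endothelial cells co-cultured with peripheral blood mononuclear cells under superantigen stimulation.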

[9] = read-out: Monokine induced gamma interferon (MIG), CXCL9 (gene 4283); experiment: BSK_SAg_MIG: BioMAP Diversity Plus: SAg Assay for Monokine induced gamma interferon (MIG) Biomarker Activity (AID 2283092); details: primary human HUVEC with PBMC; actives raise or lower the signal
Method in brief: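 Values reflect bidirectional fitting of ELISA-measured MIG against DMSO vehicle, taken 24 h after dosing of a co-culture of human umbilical vein endothelial cells and peripheral blood mononuclear cells.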

[10] = BSK_SAg_PBMCCytotoxicity: PBMC Cytotoxicity Assessment in the BioMAP Diversity Plus: SAg Assay (AID 2283093); details: primary human HUVEC with PBMC;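 further: fitted both ways against DMSO so a hit may be loss or gain of signal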;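 on AC50: PBMC superantigen activated with SEB plus TSST-1 one hour after compound addition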
Method in brief: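 PBMC viability by Alamar Blue reduction, fluorescence read at 546/580 nm after 6 h dye exposure. Cells were dosed 1 h before SEB plus TSST-1 activation (20 ng/mL final each), then held 90 h; endothelial/PBMC human co-culture.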

[11] = read-out: Interleukin-8 (IL8), CXCL8 (gene 3576); experiment: BSK_SAg_IL8: BioMAP Diversity Plus: SAg Assay for Interleukin-8 (IL8) Biomarker Activity (AID 2283094); details: primary human HUVEC with PBMC; actives raise or lower the signal
Method in brief: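 Primary human endothelial cells with PBMC, exposed 24 h; IL-8 determined by ELISA, analysed bidirectionally relative to DMSO.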

[12] = BSK_SAg_Proliferation: Cell Proliferation Assessment in the BioMAP Diversity Plus: SAg Assay (AID 2283095); details: primary human HUVEC with PBMC;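 further: relative cell number as total protein by SRB absorbance in sub-confluent culture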
Method in brief: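 A human primary co-culture of umbilical vein endothelium and blood mononuclear cells receives compound; relative cell number is quantified at 96 h by SRB staining and 560 nm absorbance, with DMSO-referenced bidirectional curve fitting.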

[13] = BSK_SAg_SRB: Viability Assessment in the BioMAP Diversity Plus: SAg Assay (AID 2283096); details: primary human HUVEC with PBMC;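 further: cells read one day after compound addition; hits may be either gain or loss of signal compared with DMSO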
Method in brief: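 Compounds were added to a human vascular co-culture of umbilical vein endothelium and PBMC. After 24 h, parallel cultures were fixed with 10% TCA, stained with 0.1% sulforhodamine B and read at 560 nm. Gain or loss of signal was fitted relative to DMSO.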

[14] = target: human CYP1A2, CYP1A2 (gene 1544) (UniProt P05177); experiment: NVS_ADME_hCYP1A2: NovaScreen (NVS) CYP450-related Enzyme Activity (ADME) Assay for human CYP1A2 (AID 2283102; active means hit-call score of the fitted dose curve at least 0.9, where 1 is the maximum)
Sequence of human CYP1A2, CYP1A2 (gene 1544) (P05177 whole entry, looked up): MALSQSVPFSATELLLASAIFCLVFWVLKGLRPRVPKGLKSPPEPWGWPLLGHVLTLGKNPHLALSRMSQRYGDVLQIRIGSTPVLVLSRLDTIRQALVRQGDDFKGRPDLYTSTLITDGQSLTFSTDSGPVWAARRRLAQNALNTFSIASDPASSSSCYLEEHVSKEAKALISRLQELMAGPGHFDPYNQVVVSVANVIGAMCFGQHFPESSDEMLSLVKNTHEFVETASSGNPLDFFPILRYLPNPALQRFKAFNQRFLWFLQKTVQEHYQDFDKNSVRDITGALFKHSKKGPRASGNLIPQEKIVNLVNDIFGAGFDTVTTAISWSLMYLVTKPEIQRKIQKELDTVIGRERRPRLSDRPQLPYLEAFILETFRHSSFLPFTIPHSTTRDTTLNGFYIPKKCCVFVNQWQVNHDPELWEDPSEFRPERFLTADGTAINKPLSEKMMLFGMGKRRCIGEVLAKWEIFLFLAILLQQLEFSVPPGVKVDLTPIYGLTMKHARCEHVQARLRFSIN
Method in brief: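 Recombinant human CYP1A2 from insect cells, cell-free, fluorogenic substrate; read 0.5 h after dosing with loss of fluorescence signal indicating inhibition. Primary screen in duplicate at 10 uM, acetonitrile as negative control.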

Measured: AC50

CC/C(=C(\c1ccccc1)c1ccc(OCCN(C)C)cc1)c1ccccc1
inactive: [1] | [2]

C#C[C@]1(O)CC[C@H]2[C@@H]3CCc4cc(O)ccc4[C@H]3CC[C@@]21C
inactive: [3] | [2]

CC(=O)OC(C)(C)C1CC=C(C)CC1 (centres undefined)
not listed: [1] | [2] | [3] | [14]
inactive: all other assays above

Nc1ccc(N)c([N+](=O)[O-])c1
active: [7] 5090 nM | CD69, CD69 (gene 969) 8690 nM
not listed: [1] | [2] | [3] | [10] | [14]
inactive: all other assays above

CCn1cc(C(=O)O)c(=O)c2ccc(C)nc21
not listed: [1] | [2] | [3] | [14]
inactive: all other assays above

CC(C)(C)c1cccc(O)c1
not listed: [1] | [2] | [3] | [14]
inactive: all other assays above

CCCCOCCOCCO
not listed: [1] | [2] | [3] | [14]
inactive: all other assays above

O=S1(=O)CC(Cl)(Cl)C(Cl)(Cl)C1
active: [4] 1760 nM | [6] 538 nM | [7] 797 nM | CD38, CD38 (gene 952) 350 nM | CD40, CD40 (gene 958) 480 nM | CD69, CD69 (gene 969) 486 nM | [8] 807 nM | [9] 2750 nM | [10] 515 nM | [11] 337 nM | [12] 79.7 nM | [13] 655 nM
inactive: [5]

C[C@]12CC[C@@H]3c4ccc(O)cc4CC[C@H]3[C@@H]1CC[C@@H]2O
active: [7] 16500 nM | CD38, CD38 (gene 952) 16700 nM | CD40, CD40 (gene 958) 15800 nM | CD69, CD69 (gene 969) 20000 nM | [9] 20000 nM | [12] 13500 nM | [13] 10300 nM
inactive: [4] | [5] | [6] | [10] | [11] | [1]

C=C(C)C(N)=O
not listed: [1] | [2] | [3]
inactive: all other assays above

O=S(=O)(O)C(F)(F)C(F)(F)OC(F)(F)C(F)(F)F
not listed: [1] | [2] | [3] | [14]
inactive: all other assays above

CCCCN(CCO)CCO
not listed: [1] | [2] | [3] | [14]
inactive: all other assays above
